Assay outcomes from PubChem.
M1 antag: antagonists of human M1 muscarinic receptor. P11229. 1.3% of 360,000 active. CHO-K1 hM1, Fluo-8 calcium fluorescence, ACh EC80 antagonist. inhibition, % at 3 µM;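 active = percent inhibition above its own plate's cutoff, namely the mean of that plate's compound wells plus 3 SD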;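 note: peak over basal fluorescence ratio during 140 s after agonist addition; 0% = ACh EC80 plus DMSO and 100% = DMSO alone without agonist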
Target sequence (P11229 whole entry, looked up): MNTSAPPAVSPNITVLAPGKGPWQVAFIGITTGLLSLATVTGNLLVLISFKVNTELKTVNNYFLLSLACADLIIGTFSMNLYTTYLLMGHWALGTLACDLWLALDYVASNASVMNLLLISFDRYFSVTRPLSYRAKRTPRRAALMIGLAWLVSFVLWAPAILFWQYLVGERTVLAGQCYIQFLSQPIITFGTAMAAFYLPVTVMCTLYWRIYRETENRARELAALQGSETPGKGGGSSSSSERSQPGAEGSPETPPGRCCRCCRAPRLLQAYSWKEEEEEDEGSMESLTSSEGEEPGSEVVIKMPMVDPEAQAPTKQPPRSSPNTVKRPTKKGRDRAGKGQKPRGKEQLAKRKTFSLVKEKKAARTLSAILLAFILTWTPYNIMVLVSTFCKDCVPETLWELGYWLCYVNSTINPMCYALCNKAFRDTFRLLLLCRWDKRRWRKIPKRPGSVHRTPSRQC
CHO-K1 Ca ag: counter-screen for M1 agonists: effect in parental CHO-K1 cells. activation, % at 3 µM. 0.48% of 360,000 active. Fluo-8 calcium fluorescence; scaled to maximal ATP response, vehicle zero. AID 602248; in the data active = activation above about 15%;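 note: untransfected CHO-K1 host cells lacking M1 receptor as counterscreen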
M1 PAM parental: M1 PAM counterscreen hit in parental CHO-K1 cells | ATP EC20, Fluo-8 calcium fluorescence; 0% at ATP EC20, 100% at ATP max | activation, % at 3 µM | 0.02% of 360,000 active | AID 602247;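 active = activation above the run cutoff, the mean activation of all test compounds plus 3 SD, cut at about 40% in these data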;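 note: peak over basal fluorescence ratio in a 140 s read after ATP addition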
CHRM1 agonist: agonists of human M1 muscarinic receptor; CHO-K1 hM1, Fluo-8 calcium fluorescence, agonist mode; 0% DMSO, 100% acetylcholine EC100; 0.33% of 360,000 active; activation, % at 3 µM; AID 588814;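 active = activation above the run's mean compound activation plus 3 SD, cut at about 16% in these data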;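 note: peak over basal fluorescence ratio within a 140 s kinetic read after compound addition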
M1 PAM: human CHRM1 positive allosteric modulation. AID 588819. P11229. activation, % at 3 µM. CHO-K1 hM1, Fluo-8 calcium fluorescence, ACh EC20; 0% = ACh EC20, 100% = maximal ACh. 0.088% of 360,000 active; in the data active = activation above about 19%, passing the limit was not always enough
CHO-K1 Ca antag: counter-screen for M1 antagonists: effect in parental CHO-K1 cells. ATP-induced calcium, Fluo-8 fluorescence. inhibition, % at 3 µM. 0.6% of 360,000 active. AID 602250;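 active = inhibition above a per-plate cutoff, the plate's mean sample inhibition plus 3 SD, cut at about 24% in these data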;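 note: 0% = DMSO plus EC80 ATP and 100% = DMSO alone without ATP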
* hit, by the source's call; . = no result shown. An excerpt weighted towards active compounds, which were near 2.4% of everything screened.

SMILES	M1 antag	CHO-K1 Ca ag	M1 PAM parental	CHRM1 agonist	M1 PAM	CHO-K1 Ca antag
COc1ccc(/C(C)=N/N2CCCCC2)c(O)c1	1.4	1.3	6.0	18.1*	4.2	-18.0
CC(=O)CC(=O)Nc1ccn(-c2ccccc2)n1	16.0	-0.3	-9.4	2.6	-3.5	27.2*
CC(C)CN1CCC(Oc2cccc(C(=O)NCCc3ccccc3)c2)CC1	18.1	0.4	10.7	-6.0	-4.6	0.6
CCc1nnc(NC(=O)C2CC(=O)N(c3ccc(C)cc3)C2)s1 (centres undefined)	5.0	-0.5	3.0	-2.0	5.8	24.2*
CCC(C)c1c(O)nc(SCC(=O)N2CCCCCC2)[nH]c1=O (centres undefined)	-0.5	-0.1	15.6	-4.1	1.9	-6.2
CN(C)N1C(N)=C(C#N)C(c2cccs2)C2=C1CCCC2=O (centres undefined)	0.3	0.3	12.2	-4.7	1.6	-6.6
CCS(=O)(=O)N1Cc2cc(C(=O)N(C)C)nc(-c3cccc(-c4ccc(F)cc4)c3)c2[C@H]1CCO	.	0.0	-0.1	.	.	14.6
O=C(C[n+]1cc(-c2ccc(F)cc2)n2c1CCC2)N1c2ccccc2Sc2ccccc21	95.7*	0.8	27.5	-7.4	-25.3	-12.3
CCn1c(CCn2ccnc2C)n[nH]c1=S	30.1	0.8	6.4	27.9*	-15.9	-17.7
COc1ccc(Nc2nc(Nc3ccc(OC)cc3)nc(-n3[nH]c(=O)c(C)c3C)n2)cc1	33.0*	2.6	7.5	-2.9	-6.9	11.7
Cn1nc([N+](=O)[O-])nc1Sc1nnnn1-c1ccc(C(=O)O)cc1	1.5	0.2	3.8	-5.5	4.4	1.0
CCCCCCC1CC(CCc2nc(=S)[nH][nH]2)C(=O)O1 (centres undefined)	-2.5	-0.1	4.4	-6.9	4.9	-5.5
O=C(OCC(O)COC(=O)c1cccnc1)c1cccnc1	-0.4	0.3	-11.8	-2.0	6.1	-6.3
Cc1c(CN2CCC(CO)(Cc3cccc(C(F)(F)F)c3)CC2)c2ccccc2n1C	25.6*	3.3	16.2	-8.3	-26.1	-4.4
CC(C)N1CCc2c(sc(NC(=O)CCS(=O)(=O)c3ccccc3)c2C#N)C1	-5.3	1.9	21.1	-6.5	7.8	-5.7
NC1=NC[C@@H](CC2CCCCC2)N1CCc1cc(C(F)(F)F)cc(C(F)(F)F)c1	35.3*	0.3	7.2	1.2	-17.0	-4.9
CCOC(=O)c1[nH]c2c(c1C)C(=O)CC(c1ccc(F)cc1)C2 (centres undefined)	-3.4	1.2	-12.5	3.6	0.5	34.3*
COc1cnc(SCCC(F)=C(F)F)[nH]c1=O	4.1	2.7	-6.4	-4.2	-2.1	3.3
COc1ccc(-c2ccc(NC(=O)c3ccc(Br)o3)cc2)nn1	-19.6	0.3	0.0	-0.3	6.3	3.5
COc1nccnc1NS(=O)(=O)c1ccc(NC(=O)c2ccc(F)cc2)cc1	-23.0	0.9	22.4	0.2	29.1*	-5.1
CCOc1cc(CNCc2cccnc2)cc(Br)c1OCC(N)=O	-9.8	0.6	-13.7	2.4	13.0	3.9
C=C(C)COc1ccc(-c2n[nH]c(C)c2-c2ccc(OC)c(OC)c2)c(O)c1	-7.0	-1.1	-11.6	-0.2	8.3	55.3*
O=C(NCC(=O)N(c1cccnc1)C(C(=O)NC1CCCC1)c1ccccc1F)c1ccco1 (centres undefined)	7.8	1.3	-5.4	-1.8	0.0	-14.6
O=C(Nc1ccc(Cl)cc1Cl)c1ccc2ncsc2c1	0.2	21.4*	4.4	0.5	0.0	4.8
CCOc1ccc(CCNC(=O)c2cccc(-n3cnnn3)c2)cc1OCC	-8.3	2.6	19.1	-0.8	8.7	-21.0
COc1cc(C2Nc3ccccc3C(=O)N2NS(C)(=O)=O)c([N+](=O)[O-])cc1OC (centres undefined)	-4.0	-0.2	7.4	-3.1	27.3*	-7.4
O=C(Cn1cnc2ccccc21)Nc1ccc(C(=O)O)cc1	-10.1	0.3	12.0	-0.5	7.0	-18.4
O=c1[nH]c2cc3ccccc3cc2nc1-c1nnnn1C1CCCC1	.	4.0	22.7	.	.	-8.8
Cc1ccccc1OCC(=O)Nc1ccc2c(c1)C(=O)N(CCC(=O)O)C2=O	-17.0	-0.3	-13.9	7.8	26.2*	-5.3
